The record followed here is article PMC11006913.

What all share (test): PBM; 200 nM protein, PBS
Holding throughout (conditions): dsDNA, one strand shown

Test [1] concerns the target T1, SIX6 (Homo sapiens, UniProt O95475 114-200, L167I).
T1 sequence: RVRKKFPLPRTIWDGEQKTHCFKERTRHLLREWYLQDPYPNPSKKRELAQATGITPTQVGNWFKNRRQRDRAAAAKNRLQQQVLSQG

The target of test [2] is T2, SIX6 (Homo sapiens, UniProt O95475 114-200, L143V).
T2 sequence: T1 sequence with L30V, I54L

Test [3] has as its target T3, SIX6 (Homo sapiens, UniProt O95475 114-200, H141N).
T3 sequence: T1 sequence with H28N, I54L

The target of test [4] is T4, SIX6 (Homo sapiens, UniProt O95475 114-200, T165P).
T4 sequence: T1 sequence with T52P, I54L

Test [5] has as its target T5, SIX6 (Homo sapiens, UniProt O95475 114-200, L167M).
T5 sequence: T1 sequence with I54M

Test [6] concerns the target T6, SIX6 (Homo sapiens, UniProt O95475 114-200, L143M).
T6 sequence: T1 sequence with L30M, I54L

The target in test [7] is T7, SIX6 (Homo sapiens, UniProt O95475 114-200, L143I).
T7 sequence: T1 sequence with L30I, I54L

Test [8] concerns the target T8, SIX6 (Homo sapiens, UniProt O95475 114-200, T165G).
T8 sequence: T1 sequence with T52G, I54L

For test [9], the target named is T9, SIX6 (Homo sapiens, UniProt O95475 114-200, T139Q).
T9 sequence: T1 sequence with T26Q, I54L

Test [10] deals with T10, SIX6 (Homo sapiens, UniProt O95475 114-200, T165A).
T10 sequence: T1 sequence with T52A, I54L

The target of test [11] is T11, SIX6 (Homo sapiens, UniProt O95475 114-200, L167V).
T11 sequence: T1 sequence with I54V

Test [12] has as its target T12, SIX6 (Homo sapiens, UniProt O95475 114-200).
T12 sequence: T1 sequence with I54L

The target of test [13] is T13, SIX6 (Homo sapiens, UniProt O95475 114-200, T165I).
T13 sequence: T1 sequence with T52I, I54L

Positions count from the first letter of the chain named.

For the sequence AGGTATCA, the binding signal with SIX6 [1] was 11.7 upbm affinity estimate (log intensity, higher = more binding, comparable within an allelic series); in the test with SIX6 [2], 10.6 upbm affinity estimate (log intensity, higher = more binding, comparable within an allelic series); with SIX6 [3], 11.8 upbm affinity estimate (log intensity, higher = more binding, comparable within an allelic series); with SIX6 [4] it was 9.9 upbm affinity estimate (log intensity, higher = more binding, comparable within an allelic series); in the test with SIX6 [5], 11 upbm affinity estimate (log intensity, higher = more binding, comparable within an allelic series); with SIX6 [6], 11.4 upbm affinity estimate (log intensity, higher = more binding, comparable within an allelic series). The binding signal in the test with SIX6 [7] was 10.7 upbm affinity estimate (log intensity, higher = more binding, comparable within an allelic series); with SIX6 [8] it was 11.8 upbm affinity estimate (log intensity, higher = more binding, comparable within an allelic series); with SIX6 [9] it was 11.6 upbm affinity estimate (log intensity, higher = more binding, comparable within an allelic series); with SIX6 [10], 11.7 upbm affinity estimate (log intensity, higher = more binding, comparable within an allelic series); with SIX6 [11] it was 11.5 upbm affinity estimate (log intensity, higher = more binding, comparable within an allelic series); with SIX6 [12], 11.4 upbm affinity estimate (log intensity, higher = more binding, comparable within an allelic series). Further, the binding signal with SIX6 [13] was 11.5 upbm affinity estimate (log intensity, higher = more binding, comparable within an allelic series).
For the sequence GGATATCC, the binding signal was 11 upbm affinity estimate (log intensity, higher = more binding, comparable within an allelic series) in the test with SIX6 [1]; 10.2 upbm affinity estimate (log intensity, higher = more binding, comparable within an allelic series) with SIX6 [2]; 10.9 upbm affinity estimate (log intensity, higher = more binding, comparable within an allelic series) with SIX6 [3]; 9.51 upbm affinity estimate (log intensity, higher = more binding, comparable within an allelic series) in the test with SIX6 [4]; 10.6 upbm affinity estimate (log intensity, higher = more binding, comparable within an allelic series) in the test with SIX6 [5]; 10.9 upbm affinity estimate (log intensity, higher = more binding, comparable within an allelic series) with SIX6 [6]. Besides, the binding signal with SIX6 [7] is 10.2 upbm affinity estimate (log intensity, higher = more binding, comparable within an allelic series); with SIX6 [8], 11 upbm affinity estimate (log intensity, higher = more binding, comparable within an allelic series); with SIX6 [9] it was 11 upbm affinity estimate (log intensity, higher = more binding, comparable within an allelic series); with SIX6 [10], 10.8 upbm affinity estimate (log intensity, higher = more binding, comparable within an allelic series); with SIX6 [11], 10.9 upbm affinity estimate (log intensity, higher = more binding, comparable within an allelic series); with SIX6 [12] it was 11 upbm affinity estimate (log intensity, higher = more binding, comparable within an allelic series). The binding signal in the test with SIX6 [13] was 10.9 upbm affinity estimate (log intensity, higher = more binding, comparable within an allelic series).
For the sequence ACTGATAC, the binding signal was 11.3 upbm affinity estimate (log intensity, higher = more binding, comparable within an allelic series) with SIX6 [1]; 10.3 upbm affinity estimate (log intensity, higher = more binding, comparable within an allelic series) with SIX6 [2]; 11.3 upbm affinity estimate (log intensity, higher = more binding, comparable within an allelic series) with SIX6 [3]; 9.79 upbm affinity estimate (log intensity, higher = more binding, comparable within an allelic series) with SIX6 [4]; 10.5 upbm affinity estimate (log intensity, higher = more binding, comparable within an allelic series) with SIX6 [5]; 10.9 upbm affinity estimate (log intensity, higher = more binding, comparable within an allelic series) in the test with SIX6 [6]. For the same sequence, the binding signal was 10.4 upbm affinity estimate (log intensity, higher = more binding, comparable within an allelic series) with SIX6 [7]; 11.3 upbm affinity estimate (log intensity, higher = more binding, comparable within an allelic series) in the test with SIX6 [8]; 11.3 upbm affinity estimate (log intensity, higher = more binding, comparable within an allelic series) with SIX6 [9]; 11.2 upbm affinity estimate (log intensity, higher = more binding, comparable within an allelic series) with SIX6 [10]; 10.9 upbm affinity estimate (log intensity, higher = more binding, comparable within an allelic series) with SIX6 [11]; 11 upbm affinity estimate (log intensity, higher = more binding, comparable within an allelic series) with SIX6 [12]. Moreover, the binding signal in the test with SIX6 [13] was 11 upbm affinity estimate (log intensity, higher = more binding, comparable within an allelic series).
With GCTGTCCC, the binding signal with SIX6 [1] was 8.84 upbm affinity estimate (log intensity, higher = more binding, comparable within an allelic series); with SIX6 [2], 8.8 upbm affinity estimate (log intensity, higher = more binding, comparable within an allelic series); with SIX6 [3], 8.82 upbm affinity estimate (log intensity, higher = more binding, comparable within an allelic series); with SIX6 [4], 9.07 upbm affinity estimate (log intensity, higher = more binding, comparable within an allelic series); in the test with SIX6 [5] it was 8.79 upbm affinity estimate (log intensity, higher = more binding, comparable within an allelic series); with SIX6 [6] it was 8.89 upbm affinity estimate (log intensity, higher = more binding, comparable within an allelic series). Also, the binding signal with SIX6 [7] was 8.88 upbm affinity estimate (log intensity, higher = more binding, comparable within an allelic series); in the test with SIX6 [8], 8.98 upbm affinity estimate (log intensity, higher = more binding, comparable within an allelic series); with SIX6 [9], 9.06 upbm affinity estimate (log intensity, higher = more binding, comparable within an allelic series); in the test with SIX6 [10], 8.87 upbm affinity estimate (log intensity, higher = more binding, comparable within an allelic series); in the test with SIX6 [11], 9.03 upbm affinity estimate (log intensity, higher = more binding, comparable within an allelic series); with SIX6 [12], 8.86 upbm affinity estimate (log intensity, higher = more binding, comparable within an allelic series). The binding signal in the test with SIX6 [13] is 8.9 upbm affinity estimate (log intensity, higher = more binding, comparable within an allelic series).
As for GCCCGGAA, the binding signal in the test with SIX6 [1] was 9.01 upbm affinity estimate (log intensity, higher = more binding, comparable within an allelic series); with SIX6 [2], 8.91 upbm affinity estimate (log intensity, higher = more binding, comparable within an allelic series); with SIX6 [3], 8.98 upbm affinity estimate (log intensity, higher = more binding, comparable within an allelic series); with SIX6 [4], 8.9 upbm affinity estimate (log intensity, higher = more binding, comparable within an allelic series); with SIX6 [5] it was 8.95 upbm affinity estimate (log intensity, higher = more binding, comparable within an allelic series); in the test with SIX6 [6] it was 9.01 upbm affinity estimate (log intensity, higher = more binding, comparable within an allelic series). Further, the binding signal is 9 upbm affinity estimate (log intensity, higher = more binding, comparable within an allelic series) with SIX6 [7]; 9.03 upbm affinity estimate (log intensity, higher = more binding, comparable within an allelic series) with SIX6 [8]; 9.07 upbm affinity estimate (log intensity, higher = more binding, comparable within an allelic series) with SIX6 [9]; 8.96 upbm affinity estimate (log intensity, higher = more binding, comparable within an allelic series) in the test with SIX6 [10]; 8.95 upbm affinity estimate (log intensity, higher = more binding, comparable within an allelic series) in the test with SIX6 [11]; 8.97 upbm affinity estimate (log intensity, higher = more binding, comparable within an allelic series) in the test with SIX6 [12]. Besides, the binding signal with SIX6 [13] was 8.98 upbm affinity estimate (log intensity, higher = more binding, comparable within an allelic series).
In the case of TATCATCA, the binding signal was 10.9 upbm affinity estimate (log intensity, higher = more binding, comparable within an allelic series) with SIX6 [1]; 10.3 upbm affinity estimate (log intensity, higher = more binding, comparable within an allelic series) with SIX6 [2]; 10.8 upbm affinity estimate (log intensity, higher = more binding, comparable within an allelic series) with SIX6 [3]; 9.94 upbm affinity estimate (log intensity, higher = more binding, comparable within an allelic series) with SIX6 [4]; 10.5 upbm affinity estimate (log intensity, higher = more binding, comparable within an allelic series) with SIX6 [5]; 10.8 upbm affinity estimate (log intensity, higher = more binding, comparable within an allelic series) in the test with SIX6 [6]. The binding signal in the test with SIX6 [7] is 10.2 upbm affinity estimate (log intensity, higher = more binding, comparable within an allelic series); in the test with SIX6 [8], 10.8 upbm affinity estimate (log intensity, higher = more binding, comparable within an allelic series); in the test with SIX6 [9], 10.9 upbm affinity estimate (log intensity, higher = more binding, comparable within an allelic series); in the test with SIX6 [10], 10.8 upbm affinity estimate (log intensity, higher = more binding, comparable within an allelic series); with SIX6 [11] it was 10.6 upbm affinity estimate (log intensity, higher = more binding, comparable within an allelic series); in the test with SIX6 [12], 10.7 upbm affinity estimate (log intensity, higher = more binding, comparable within an allelic series). The binding signal with SIX6 [13] is 10.7 upbm affinity estimate (log intensity, higher = more binding, comparable within an allelic series).
